Assay results: article PMC4336329 (PLoS ONE, 2015)
About 14,000 (4.5%) of roughly 310,000 compounds showed an effect of 50% or more. The effect is printed as a negative number. What follows is part of a selection rich in strong results, with near analogues and random picks from the rest.

Each compound was assayed against human ether-à-go-go-related gene (hERG) potassium channel (human, UniProt Q12809) (assay: primary screen, population patch clamp on CHO cells stably expressing hERG; higher = less effect of the substance).
human ether-à-go-go-related gene (hERG) potassium channel, sequence (Q12809 whole entry, looked up): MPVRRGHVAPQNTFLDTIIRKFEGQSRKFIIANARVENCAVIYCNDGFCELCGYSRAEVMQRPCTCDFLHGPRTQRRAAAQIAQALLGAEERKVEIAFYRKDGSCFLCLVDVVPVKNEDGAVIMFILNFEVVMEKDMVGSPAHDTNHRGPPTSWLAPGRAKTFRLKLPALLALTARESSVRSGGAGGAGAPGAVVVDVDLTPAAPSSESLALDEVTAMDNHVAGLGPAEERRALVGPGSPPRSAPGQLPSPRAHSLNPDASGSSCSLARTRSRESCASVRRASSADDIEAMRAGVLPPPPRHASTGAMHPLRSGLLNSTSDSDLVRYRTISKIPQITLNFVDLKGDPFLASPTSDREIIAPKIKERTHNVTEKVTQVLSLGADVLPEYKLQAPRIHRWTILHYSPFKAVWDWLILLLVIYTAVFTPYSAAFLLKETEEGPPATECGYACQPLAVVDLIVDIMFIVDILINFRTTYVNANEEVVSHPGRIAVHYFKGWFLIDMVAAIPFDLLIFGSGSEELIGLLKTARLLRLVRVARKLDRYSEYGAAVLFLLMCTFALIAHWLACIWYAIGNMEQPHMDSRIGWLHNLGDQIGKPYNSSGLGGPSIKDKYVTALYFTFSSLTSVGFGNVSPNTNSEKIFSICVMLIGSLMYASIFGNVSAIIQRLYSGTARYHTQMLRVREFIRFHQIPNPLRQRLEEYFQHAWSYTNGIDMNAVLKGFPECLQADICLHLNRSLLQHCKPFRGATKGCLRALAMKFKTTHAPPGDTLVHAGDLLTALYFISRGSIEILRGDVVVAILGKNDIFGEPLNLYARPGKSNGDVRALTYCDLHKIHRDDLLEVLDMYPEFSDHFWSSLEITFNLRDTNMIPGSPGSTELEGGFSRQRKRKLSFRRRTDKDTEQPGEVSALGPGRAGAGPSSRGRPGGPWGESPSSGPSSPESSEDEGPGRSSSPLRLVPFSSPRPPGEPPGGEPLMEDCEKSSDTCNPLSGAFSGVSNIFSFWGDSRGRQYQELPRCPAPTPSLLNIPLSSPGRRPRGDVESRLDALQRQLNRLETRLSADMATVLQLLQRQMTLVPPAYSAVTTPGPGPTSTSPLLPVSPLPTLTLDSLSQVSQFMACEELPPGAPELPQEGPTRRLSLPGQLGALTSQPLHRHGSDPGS
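Note: peak tail current of the secondary pulse compared with the same well before compound.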

SMILES	hERG current change (%, negative = inhibition) at 10uM [%]
CC(=O)N(CCN(C)C)c1nc2cc3c(cc2s1)OCCO3.Cl	10.6
CSc1nc(C)cc(C)c1C(N)=O	8.49
COc1cc2cc(CN(CCN3CCCC3)C(=O)Nc3ccccc3Cl)c(=O)[nH]c2cc1OC	-6.16
O=c1[nH]c(/C=C\c2cccs2)nc(O)c1[N+](=O)[O-]	-4.76
O=C(NCCCN1CCOCC1)c1cc(-c2ccc(Cl)s2)nc2ccccc12	-44.1
COc1ccccc1OCCNC(=O)/C=C/c1ccc([N+](=O)[O-])cc1	-49.2
COc1ccc(/C=N/Nc2cc(C)nc3ccc(Br)cc23)cc1	-35.1
Cc1ccc(CS(=O)(=O)Cc2ccc(C(=O)NCCCN3CC(C)CC(C)C3)o2)cc1 (stereo not drawn)	-60.2
O=C(NC1=NCCS1)C1CCN(S(=O)(=O)c2ccccc2C(F)(F)F)CC1	6.92
COc1ccc(-c2nn(-c3ccccc3)cc2CN2CCCO2)c(F)c1	3.95
O=C(c1ccccc1)N1CCN(c2ncnc3c2cnn3-c2ccccc2)CC1	-18
COc1cccc(CN2CCN(Cc3cc4ccccc4[nH]3)CC2CCO)c1 (stereo not drawn)	-59.7
COc1ccc2c(c1OC)C(=O)OC2C1c2cc3c(cc2CCN1C)OCO3 (stereo not drawn)	6.25
COc1ccc2[nH]c3c(NCc4ccco4)ncnc3c2c1	-18.1
CC1CCCC(C)N1CCNC(=O)CCc1nnc2n(Cc3ccccc3)c(=O)c3ccccc3n12 (stereo not drawn)	-42.6
CCOc1ccc(C(=O)Nc2cccc(-n3cnnn3)c2)cc1OCC	-40.4
CC(=O)N1CCN(S(=O)(=O)c2cccc(C(=O)NCCC3=CCCCC3)c2)CC1	-8.54
COc1ccc(OC)c(NC(=O)C2CCN(C(=O)C3CC(=O)N(c4ccc(C)cc4)C3)CC2)c1 (stereo not drawn)	-37.7
O=C(CN(Cc1ccc(Br)cc1)S(=O)(=O)c1ccccc1)NCC1CCCO1 (stereo not drawn)	-6.72
C=CCNc1sc(C(=O)C(C)(C)C)c(N)c1C#N	5.11

SMILES	hERG current change (%, negative = inhibition) at 10uM [%]
COC(=O)c1ccc(NS(=O)(=O)c2cc3c4c(c2)C(C)C(=O)N4CCC3)cc1 (stereo not drawn)	2.73
O=C(NC1CCCC1)c1cc2nc(-c3ccccc3)cc(-c3ccccc3)n2n1	-23.3
CCOC(=O)C1(CCc2ccccc2)CCN(C2CCSCC2)CC1	-76.3
CCOC(=O)C(C)Oc1ccc2c(-c3cccc([N+](=O)[O-])c3)cc(=O)oc2c1 (stereo not drawn)	-62.4
Cc1ccc(-c2nn(-c3cccc(F)c3)cc2CNCCc2ccncc2)o1	-53.6
Cc1nc(-c2ccccc2O)n(S(=O)(=O)N(C)C)n1	-4.34
COc1cccc(/C=C/C(=O)OCC(=O)c2c[nH]c3ccccc23)c1	13
Cc1ccc(NC(=O)CN(C)CC(=O)Nc2sc3c(c2C(N)=O)CCC3)cc1	-55.5
CC(C)(O)C#Cc1ccc(C(=O)N2CCN(c3ccc([N+](=O)[O-])cc3)CC2)cc1	-70.4
CC1=CC(C)(C)N(C(=O)C(C)N2C(=O)c3ccccc3C2=O)c2ccc(C)cc21 (stereo not drawn)	2.88
CCOc1ccc(NC(=O)Cn2sc3nc(C)cc(C)c3c2=O)cc1	4.94
O=C(CN(CCc1ccccc1)S(=O)(=O)c1ccc(Cl)cc1)N/N=C/c1ccccc1C(=O)O	14.6
CC(=O)Nc1ccc(S(=O)(=O)NCC2CCC(C(=O)NCCCN(C)Cc3ccccc3)CC2)cc1 (stereo not drawn)	6.98
Brc1ccc(-c2csc(Nc3nc(-c4ccc(Br)cc4)cs3)n2)cc1	15
Cn1c(C(=O)N2CCC(C(=O)N3CCOCC3)CC2)cc2sccc21	7.59
O=C(CSCc1cccc(Br)c1)NC1CC1	-6.25
CN(C)S(=O)(=O)c1ccc(NC(=O)CN2C(=O)NC3(CCCC3)C2=O)cc1	8.41
Cc1ccc(C)c(-n2c(Cc3cc(=O)[nH]c(=O)[nH]3)nnc2SCC(=O)NCc2ccco2)c1	4.83
Cc1nc2ccccc2c(=O)n1-c1ccc([N+](=O)[O-])cc1	7.26
CCOC(=O)C1=C(C)NC(C)=C(C(=O)OCC)C1c1cn(-c2ccccc2)nc1-c1ccco1	-1.05

SMILES	hERG current change (%, negative = inhibition) at 10uM [%]
O=C(Nc1cccc(C(=O)N2CCCCCC2)c1)c1ccco1	-14.5
CCc1nc2c(n1O)CCc1nonc1-2	4.58
O=C(NCc1ccco1)c1cc2nc(-c3cccs3)cc(C(F)(F)F)n2n1	-17.6
CCOc1ccc2[nH]c(=O)c(CN(CCO)C(=O)c3ccc(OC)c(OC)c3)cc2c1	-0.583
COCCNC(=O)CCc1c(C)nc2c(c(C)nn2-c2ccc(C)cc2)c1C	-17.6
CCC1Sc2ccc(S(=O)(=O)CCC(=O)Nc3cc(C)ccn3)cc2NC1=O (stereo not drawn)	11.9
CN1C[C@@H]2C[C@@H](C3=Cc4cc(Cl)ccc4OC3)N3CCC[C@@]23C1=O	-32.7
COc1ccc(NS(=O)(=O)c2c(C)n(C)c(=O)n(C)c2=O)cc1	15.5
O=C(Cn1cccc1C(=O)c1ccccc1)NCCN1CCOCC1	-2.26
CCCNc1c(NS(=O)(=O)c2ccc(C3CCCCC3)cc2)c(=O)oc2ccccc12	21.9
COc1ccccc1/C=C/CN1CCC(n2nccc2NC(=O)CCc2ccccc2)CC1	-86.1
COCCCn1c(=O)c2sccc2n2c(CCCC(=O)NCc3ccccc3OC)nnc12	-19.9
COCc1cc(=O)n2[nH]c(-c3cccc(Br)c3)cc2n1	-24.2
Cc1cccc(C)c1NC(=O)COC(=O)c1ccc2c(c1)OCO2	-4.84
Br.N=c1n(CC(=O)c2ccc([N+](=O)[O-])cc2)c2ccccc2n1Cc1ccc(Cl)cc1	-14.3
CC(NC(=O)c1cc(S(=O)(=O)N2CCCC2)ccc1Cl)c1ccccn1 (stereo not drawn)	18.1
CCOC(=O)c1c(CSC(=N)N)n(-c2ccccc2)c2cc(Br)c(OC(C)=O)cc12	-77.9
Cc1oncc1C(=O)Nc1cccc(C#N)c1	4.43
Clc1ccc(-c2csc(=Nc3cccnc3)n2CCCn2ccnc2)cc1Cl	-67.3
CC(C)Cn1c(=O)c2c(nc3n2CC(C)CN3Cc2ccccc2)n(C)c1=O (stereo not drawn)	-83.3
